Data taken from PubChem BioAssay AID2797 (The Scripps Research Institute Molecular Screening Center, 2010).
In all, about 320,000 compounds went through this assay and about 820 (0.26%) were called active.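 The calls were made as follows: active = activation above the mean activation of all tested compounds plus 3 SD, per screening run (cut at about 20% in these data); inactive = the rest.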 Shown is part of a subset that was picked to be rich in actives.

Target: Vasopressin V1a receptor (Homo sapiens) (UniProt P37288)
Assay: agonists of human V1a receptor, primary screen, counter-screen for OXTR agonist project, fluorescence, CHO-V1R cells (AID 2797);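 also: signal is peak over basal fluorescence ratio across a 100 second FLIPR read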
Conditions: Fluo-8 calcium fluorescence, agonist mode, at 3 µM, stronger effect = higher value, 0% DMSO, 100% 3 nM vasopressin

Vasopressin V1a receptor (Homo sapiens), sequence (P37288 whole entry, looked up): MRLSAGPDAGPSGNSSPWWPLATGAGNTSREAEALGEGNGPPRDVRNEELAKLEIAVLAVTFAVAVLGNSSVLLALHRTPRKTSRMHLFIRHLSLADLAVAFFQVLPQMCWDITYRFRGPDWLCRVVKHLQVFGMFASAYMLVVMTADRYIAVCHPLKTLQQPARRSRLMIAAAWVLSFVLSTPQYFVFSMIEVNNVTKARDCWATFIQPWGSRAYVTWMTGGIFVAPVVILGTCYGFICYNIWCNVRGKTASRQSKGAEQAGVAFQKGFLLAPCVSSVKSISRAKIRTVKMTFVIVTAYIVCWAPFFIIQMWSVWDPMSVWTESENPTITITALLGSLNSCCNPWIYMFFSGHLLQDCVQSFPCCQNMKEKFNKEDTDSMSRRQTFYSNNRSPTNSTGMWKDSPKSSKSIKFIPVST

| Compound | activation |
| --- | --- |
| COc1ccc(C(=O)NC(=S)NNC(=O)CCc2ccccc2)cc1 | 37.5% (active) |
| Cc1ccc(O)c(NC(=S)NC(=O)COc2ccc(Br)cc2)c1 | 56% (active) |
| CCOC(=O)CC1C(=O)NCCN1c1nc2c(C)cccn2c(=O)c1/C=C1\SC(=S)N(C(C)CC)C1=O (stereo unspecified) | 34% (active) |
| CCOC(=O)C1=C(CC)Nc2ccccc2N=C1NC(=O)c1cccc(S(=O)(=O)N2CCCC2)c1 | -0.11% (inactive) |
| O=C(CCCN1CCc2[nH]c3ccc(F)cc3c2C1)c1ccc(F)cc1 | 23% (active) |
| Cc1onc(-c2ccccc2)c1C(=O)NNC(=S)NC(=O)c1ccc(F)cc1 | 21.1% (active) |
| CC(C)=CCCC(C)CN1CCC(n2nccc2NC(=O)c2ccccc2)CC1 (stereo unspecified) | 0.01% (inactive) |
| CCCCN(C(=O)c1nn(C)c(=O)c2ccccc12)c1c(N)n(CCC)c(=O)[nH]c1=O | 0.08% (inactive) |
| CCOC(=O)N1CCC(O)(c2cc(C)c(C)cc2C)CC1 | 0.01% (inactive) |
| O=C1Nc2ccccc2/C1=C/c1ccnc2ccccc12 | 3.16% (inactive) |
| O=C1CCCN2N=C(SCC(=O)Nc3ccc(Br)cc3)SC2=N1 | 8.83% (inactive) |
| CC(c1ccco1)N(C(=O)Nc1ccccc1)C1CCCCC1 (stereo unspecified) | -0.6% (inactive) |
| O=C(NCC(=O)N1CCC2(CC1)NCCc1[nH]cnc12)c1ccc(Br)cc1 | -0.07% (inactive) |
| CCOC(=O)N/N=C1\CC(C)S(=O)(=O)c2ccc(Cl)cc21 (stereo unspecified) | -1.51% (inactive) |
| Cc1ccc(C(=O)NCC(=O)OCc2nnc(-c3ccccc3)o2)cc1 | 1.89% (inactive) |
| CCCc1ccc(OCC(=O)NNC(=S)NC(=O)c2ccco2)cc1 | 19.5% (inactive) |
| O=C(CSc1ncnc2sccc12)N1CCN(C(=O)c2cccs2)CC1 | 1.53% (inactive) |
| CCn1c(C(C)C)n[nH]c1=S | 0.69% (inactive) |
| CCOC(=O)Cn1c(=O)oc2cc(S(=O)(=O)N(C)Cc3ccco3)ccc21 | 1.45% (inactive) |
| Cc1cnc(C(=O)OCc2c(C)cc(C(C)(C)C)cc2C)cn1 | -0.09% (inactive) |
| O=C(N/N=C/c1cc([N+](=O)[O-])ccc1O)/C(=C\c1cccs1)NC(=O)c1ccccc1 | 0.52% (inactive) |

| Compound | activation |
| --- | --- |
| CC1CCN(c2c(NCc3ccc(C(=O)NCc4ccccc4)cc3)c(=O)c2=O)CC1 | 0.76% (inactive) |
| O=C(/C=C/c1ccc2c(c1)OCCO2)c1ccc(O)cc1 | 1.07% (inactive) |
| CC1CCN(CCC(=O)Nc2ccccc2)CC1 | 0.38% (inactive) |
| Cn1c2ccccc2c(=O)c2c(O)cccc21 | 0.32% (inactive) |
| CCCc1ccc(C(=O)[C@@H]2[C@@H](C(C)=O)N3c4ccc(F)cc4C=C[C@@H]3[C@@]23C(=O)Nc2ccccc23)cc1 | -0.96% (inactive) |
| Cc1ccc(C)c(CN2CCC(CNC(=O)Nc3ccc(C)c(F)c3)CC2)c1 | 4.31% (inactive) |
| CN(C)c1ccc(C=C2C(=O)OC3(CCCC3)OC2=O)cc1 | 2.02% (inactive) |
| Cc1noc(C)c1NC(=O)Nc1cccc2c1O[C@H](CN(C)C(=O)Nc1ccccc1)[C@@H](C)CN([C@H](C)CO)C2=O | 0.98% (inactive) |
| COc1cc(OC)cc(C(=O)NCC(=O)OCC(=O)NC(C)CCc2ccccc2)c1 (stereo unspecified) | -0.08% (inactive) |
| COC(=O)c1sc(-c2ccc(C(C)(C)C)cc2)cc1NC(=O)/C=C/C(=O)O | 28.5% (active) |
| Nc1c(C(=O)c2cccs2)sc2nsc(SCCN3CCCCC3)c12 | 34.8% (active) |
| O=C(O)/C=C/c1ccc(OCCCF)cc1 | 0.21% (inactive) |
| Cc1ccccc1NC(=S)NC(=O)Cc1ccc(Cl)cc1 | 26.2% (active) |
| Cc1ccc(CNC(=O)c2ccc3c(c2)S(=O)(=O)c2ccccc2C3=O)cc1 | -0.95% (inactive) |
| Cc1nc(-c2ccc(Cl)cc2)sc1C1(C)CC(c2ccccc2F)=NO1 (stereo unspecified) | 0.6% (inactive) |
| C=CCOc1cccc(C2C(C(=O)c3ccc(C)o3)=C(O)C(=O)N2CCCn2ccnc2)c1 (stereo unspecified) | -0.49% (inactive) |
| CCc1noc(C)c1C(=O)NNC(=O)c1ccc(F)cc1 | 0.87% (inactive) |
| O=C(O)C1CCCN1C1=NS(=O)(=O)c2ccccc21 (stereo unspecified) | -0.02% (inactive) |
| CC1CCc2[nH]c3ccc(C(=O)N(C)CC(=O)Nc4cccc(F)c4)cc3c2C1 (stereo unspecified) | 0.41% (inactive) |
| CCOc1ccc(Cn2nnc(C(=O)Nc3ccc(OC)cc3OC)c2N)cc1 | 12.4% (inactive) |
| CCNC(=O)COc1cc(C)c(Br)c(C)c1 | 2% (inactive) |

| Compound | activation |
| --- | --- |
| COCC(=O)N1CCc2ccc(NC(=O)c3ccccc3Cl)cc2C1 | 1.09% (inactive) |
| COCCN(C(=O)CC1CCCCC1)c1c(N)n(CC(C)C)c(=O)[nH]c1=O | -0.63% (inactive) |
| COc1ccc(CCC(=O)c2ccc(OC)cc2)cc1 | -0.9% (inactive) |
| Cc1ccc(C(=O)Oc2ccc(C(=S)N3CCOCC3)cc2)cc1 | 1.56% (inactive) |
| Cc1cc(OCc2ccc(C(=O)Nc3ccc(C(=O)O)cc3)o2)ccc1Cl | 2.11% (inactive) |
| O=C(CN1CCN(c2cccc(Cl)c2)CC1)Nc1ccc(S(=O)(=O)N2CCOCC2)cc1 | 26.1% (active) |
| Cc1nc(C(=O)Nc2ccc(Cl)cc2)sc1C1(C)CC(c2ccccc2)=NO1 (stereo unspecified) | 1.86% (inactive) |
| CCCC(C)C(=O)Nc1ccc(NC(C)=O)cc1 (stereo unspecified) | 1.31% (inactive) |
| CCS(=O)(=O)c1ccc(O)c(NC(=O)COc2ccc(Cl)cc2)c1 | 3.1% (inactive) |
| Cc1onc(-c2ccccc2)c1C(=O)Nc1ccccc1C#N | -1.51% (inactive) |
| CC(C)(C)NC(=O)C(=O)NCc1ccncc1 | 0% (inactive) |
| COc1cc(OC)cc(C(=O)N[C@H](C(=O)OCC(=O)NC(C)c2ccccc2)C(C)C)c1 (stereo partly specified) | 68.5% (active) |
| COc1ccc(C(=O)NNC(=S)NC(=O)c2ccccc2[N+](=O)[O-])cc1 | -0.34% (inactive) |
| Cc1ccc(N(C(=O)c2snc(C(N)=O)c2N)C(C(=O)NCC2CCCO2)c2c[nH]c3ccccc23)cc1 (stereo unspecified) | 2.4% (inactive) |
| Cc1c(Br)cc(C(=O)N2CCCCCC2)c(C)c1C | -1.61% (inactive) |
| Cc1cccc(-c2nc3ccccc3c(=O)n2NC(=O)Cc2ccc(Cl)cc2)c1 | 4.01% (inactive) |
| CCN(CC)c1ccc(/C=N/NC(=O)c2cnccn2)c(O)c1 | 20.8% (active) |
| COc1ccc(S(=O)(=O)NCC(c2ccc(C)cc2)N2CCN(C)CC2)cc1OC (stereo unspecified) | 0.61% (inactive) |
| COc1ccc(/C(N)=N/OC(=O)CCCc2ccccc2)cc1 | -0.46% (inactive) |
